Assay outcomes: PubChem BioAssay, Broad Institute
DENV2 CPE rescue = protects cells from dengue virus 2 cytopathic effect. DENV2-infected cells, cytopathic effect rescue, plate reader. AID 651640. CPE inhibition, % at 9.99 µM. hit rate 1.7% among 350,000; in the data active = CPE inhibition above about 20%, passing the limit was not always enough; tested in BHK-21 cells;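 also: 0% = median of neutral control wells and 100% = median of positive control wells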
RAD52 anneal inh = RAD52 (human) annealing inhibition | P43351 | recombinant RAD52 DNA annealing, FRET fluorescence | inhibition, % at 18.7 µM | hit rate 0.46% among 360,000 | AID 651710;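 active = every replicate showing at least 50% inhibition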
dFosB act = activators of mouse delta FosB homodimer | AID 493131 | purified delta FosB, TAMRA-CDK5 oligo fluorescence polarization; percent of positive-control signal above neutral wells | P13346 | activation, % at 25 µM | hit rate 0.99% among 340,000;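 active = mean activation above about 17%, with every replicate also reaching it, limit read from the data, passing the limit was not always enough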
AF4-AF9 inh = MLL-AF4/AF9 protein interaction inhibition; P42568; AlphaScreen, biotin-AF4 peptide binding to FLAG-AF9; inhibition, % at 10 µM; hit rate 0.47% among 350,000; AID 651704;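 active = every replicate reaching a set inhibition limit, whatever the replicate mean, cut at about 25% in these data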;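 also: 0% = plate neutral control median and 100% = total signal loss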
Target sequence (P42568 whole entry, looked up): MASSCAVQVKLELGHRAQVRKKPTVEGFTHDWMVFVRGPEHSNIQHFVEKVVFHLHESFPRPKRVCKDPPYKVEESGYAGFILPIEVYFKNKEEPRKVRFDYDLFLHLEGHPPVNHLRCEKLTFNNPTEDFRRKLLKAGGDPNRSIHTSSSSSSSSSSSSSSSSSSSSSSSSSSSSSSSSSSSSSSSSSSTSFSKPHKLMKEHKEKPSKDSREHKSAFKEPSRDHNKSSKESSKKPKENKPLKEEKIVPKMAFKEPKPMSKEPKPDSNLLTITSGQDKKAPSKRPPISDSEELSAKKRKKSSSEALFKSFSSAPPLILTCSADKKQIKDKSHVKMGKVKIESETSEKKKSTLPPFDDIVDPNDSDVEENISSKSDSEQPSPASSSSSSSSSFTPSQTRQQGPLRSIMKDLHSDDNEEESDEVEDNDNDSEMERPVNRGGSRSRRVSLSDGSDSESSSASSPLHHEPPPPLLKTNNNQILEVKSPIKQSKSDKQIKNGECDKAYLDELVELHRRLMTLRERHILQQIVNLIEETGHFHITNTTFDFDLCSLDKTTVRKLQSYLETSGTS
RAD54 inh = inhibitors of human RAD54 branch migration; Q92698; RAD54 Holliday junction branch migration, FAM/BHQ fluorescence; inhibition, % at 10.4 µM; hit rate 0.14% among 360,000; AID 602329;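 active = mean normalized replicate activity at least 40 and at least half of replicates scoring 40 or more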;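 also: 0% = median of neutral control wells and 100% = median of positive control wells; inhibitors cause a drop in the FAM fluorescence signal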
INS-1E GSIS act = primary screen for activators of insulin secretion dependent on glucose, INS-1E cells, GLuc reporter luminescence | INS-1E GLuc reporter insulin secretion, 2-3 h | activation, % at 16.6 µM | hit rate 0.61% among 370,000;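 active = lowest replicate activation of at least 40%, so every replicate reaches that level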;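 also: 0% = median of neutral control wells and 100% = median of IBMX positive control wells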
* hit, by the source's call; ? = inconclusive; / = no result shown. Hits are enriched below; roughly 3.1% of the tested compounds scored in any of these assays.

SMILES	DENV2 CPE rescue	RAD52 anneal inh	dFosB act	AF4-AF9 inh	RAD54 inh	INS-1E GSIS act
C[C@@H]1CN([C@H](C)CO)C(=O)c2cc(C#CCN(C)C)cnc2O[C@@H]1CN(C)C(=O)c1ccc(F)cc1	?	-15	/	-3	2	19
Cc1ccc(S(=O)(=O)N[C@@H]2CC[C@H](CC(=O)NCc3ccc(Cl)c(Cl)c3)O[C@H]2CO)cc1	22*	-5	/	0	5	18
O=C(NC1CCCCC1)N[C@@H]1C=C[C@H](CC(=O)N2CCOCC2)O[C@@H]1CO	5	-1	/	-1	2	1
O=C(Nc1ccc(F)cc1)N1CCCCN2[C@H](C1)[C@@H](c1ccc(-c3ccccc3F)cc1)[C@@H]2CO	-2	55*	/	-1	2	/
C[C@@H]1CCCCO[C@@H](CN(C)C(=O)C2CCCCC2)[C@H](C)CN([C@H](C)CO)C(=O)c2cc(NC(=O)Nc3cccc4ccccc34)ccc2O1	23*	0	/	-2	2	4
CCC(=O)Nc1ccc2c(c1)C(=O)N(C)C[C@@H](OC)[C@H](C)CN(C(=O)COC)[C@@H](C)CO2	21*	-11	/	-1	-9	17
COc1ccc(Cl)cc1N(C(=O)c1ccco1)C(C(=O)NC1CCCC1)c1ccco1 (stereo not drawn)	75*	-34	-6	-3	/	-5
CCOCC(=O)Nc1c(C(=O)OCC)oc2ccccc12	/	/	-1	/	-1	44*
CC(=O)Nc1cccc2ncccc12	32*	6	0	3	9	/
O=C1Nc2cnc(Cl)nc2Nc2ccccc21	5	18	/	-1	/	87*
CCCC#Cc1cnc2c(c1)C(=O)N([C@@H](C)CO)C[C@@H](C)[C@H](CN(C)C(=O)c1ccc(F)cc1)O2	-11	-4	/	1	0	-10
CCCOc1ccc(-c2c(C(=O)N/N=C/c3ccc(C)cc3)nnn2-c2nonc2N)cc1	3	-12	/	1	3	/
C[C@@H](O)C#Cc1ccc2c(c1)O[C@@H](CN(C)C(=O)CN(C)C)[C@@H](C)CN([C@@H](C)CO)S2(=O)=O	-13	-21	/	-1	3	4
COc1ccc(NC(=O)N2CC(=O)N3[C@H](CO)[C@H](c4ccc(C5=CCCC5)cc4)[C@H]3C2)cc1	-10	-18	/	3	/	-11
COc1ccc2c3c(n(C)c2c1)[C@@H](CO)NCC31CN(Cc2ccc(Cl)cc2)C1	7	/	/	45*	/	2
C[C@H](CO)N1C[C@H](C)[C@H](CN(C)C(=O)c2ccc(F)cc2)Oc2ncc(C#C[C@@H](C)O)cc2C1=O	3	10	/	-4	1	22
COc1cc(-c2cnc3c(NC(C)=O)cc(-c4ccc(N5CCN(C)CC5)cc4)cn23)cc(OC)c1OC	-2	26	/	16	31	/
CC(=O)Nc1ccc(S(=O)(=O)Oc2ccc(/C=C3\SC(N)=NC3=O)cc2)cc1	5	-17	130*	-2	/	10
COc1cccc(S(=O)(=O)Nc2ccc3c(c2)[C@H]2C[C@H](CC(=O)O)O[C@@H](CO)[C@H]2O3)c1	0	-8	/	0	2	1
COc1ccc2c3c(n(C)c2c1)[C@H](CO)N(C(=O)NC(C)C)CC31CN(CC2CC2)C1	6	3	/	3	/	12
Cc1noc(C)c1S(=O)(=O)Nc1ccc2c(c1)C(=O)N([C@H](C)CO)C[C@H](C)[C@@H](CN(C)S(=O)(=O)c1ccc(F)cc1)OCCCC[C@@H](C)O2	-12	76*	/	-3	-2	-7
Cc1nccn1-c1ncnc2sc3c(c12)CCCC3	/	/	4	/	/	67*
COc1ccc2c(c1)C1NC(=S)NC(C)(O2)C1C(=O)Nc1ccc(Cl)cc1 (stereo not drawn)	-9	-3	-2	-16	/	-30
COc1ccccc1NC(=O)N[C@H]1CC[C@H](CCNS(=O)(=O)c2ccc(F)cc2)O[C@@H]1CO	-9	-4	/	1	8	-11
COC(=O)c1ccc(C2c3[nH]c4ccccc4c3C[C@H]3C(=O)N(C4CCN(Cc5ccccc5)CC4)CC(=O)N23)cc1 (stereo partly drawn)	-4	-8	55*	7	7	-3
